Source: PubChem BioAssay (NCI)
The panel holds about 83,000 compounds, 20% with a hit somewhere; the sample as a whole holds those more often.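 Assay: single dose, 48 h. Readout: percent growth (0 = no net growth; negative = cell death). Active: <10.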 Values without a mark were called inactive.

test system: NCI-H226 lung; experiment: NCI-60 one-dose screen, 48 h (100 = growth as untreated, 0 = no growth, -100 = all killed); conditions: 10 µM
Protocol: Growth inhibition of the NCI-H226 human Non-Small Cell Lung tumor cell line is measured as a screen for anti-cancer activity. Cells are grown in 96 well plates and exposed to the test compound for 48 hours. Compounds are tested at a single concentration, which is 10^-5 M for most compounds. The reported endpoint is percent growth (GI% or GIPRCNT), where numbers from 0 - 100% represent growth inhibition, and numbers from -100% - 0 represent cell death. For example, a value of 40 represents 60% growth inhibition. A value of 0 means no net growth occurred over the course of the experiment. A value of -40 indicates 40% of cells at the beginning of the experiment died by the end of the experiment. A value of -100 means all cells are dead at the end of the experiment.
NCI-60 Human Tumor Cell Lines Screen was performed using the standard one-dose NCI protocol, which is described in more detail at https://dtp.cancer.gov/discovery_development/nci-60/default.htm.
Compounds with GIPRCNT values below 10 were considered active. Activity score was based on GIPRCNT using the following formula: […]
Score is 0 for GIPRCNT values of 100 or above, 50 for GIPRCNT values of 0, and 100 for GIPRCNT values of -100.

SMILES | growth [%]
O=C(NCCNC(=O)c1ccc(Cl)cc1Cl)c1ccc(Cl)cc1Cl | 101
C#CCSc1nnnn1-c1ccc(Br)c(C)c1 | 74.6
O=C(O)c1ccccc1NCc1ccco1 | 92.6
COC(=O)c1cc(-c2ccc(Cl)c(Cl)c2)[nH]c(=O)c1C#N | 94.6
O=C(O)c1ccc(S(=O)(=O)O)cc1 | 99.6
CCOC(=O)/C(=C/c1ccc(OC)cc1)N(CC)CC | 97
COC1=CC(=O)c2nc(Cl)ccc2C1=O | 26.6
CC(=O)c1c[nH]c2ccccc12 | 97.5
COc1ccc(OC)c(/C=C2\CCc3ccccc3C2=O)c1 | 76.5
CC1=CC(C)(C)NC(=S)N1c1ccc(S(=O)(=O)O)c2cccc(S(=O)(=O)O)c12 | 100
O=[N+]([O-])c1ccc(-c2ncc(-c3ccc(Br)cc3)o2)cc1 | 107
O=C(O)/C=C/c1ccc2c(c1)CCC2 | 105
CCCCC(O)c1ccccc1 (stereo not given) | 97.2
COc1ccc(NC(=O)CCl)cc1 | 82.5
N#CSc1cc(S(N)(=O)=O)ccc1N | 108
COc1ccc(-c2cc(-c3cc(-c4ccc(OC)cc4)nc(N)n3)nc(N)n2)cc1 | 99.4
Cc1cc2ccccc2c(O)c1C#N | 102
COc1cc2cc(OC(C)=O)c3cc4c(cc3c2c(OC)c1OC)OCO4 | 94.7
O=C1c2ccccc2C(=O)N1OCc1ccccc1 | 91.4
CC(C)CCOC(=O)c1ccccc1 | 102

SMILES | growth [%]
COc1cc(OC)c2ccc(=O)oc2c1 | 114
NNc1ccccc1C(=O)O | 96
NCCC(=O)c1ccc(Cl)cc1 | 112
CCCCC1(CC)COC(CCC)OC1 (stereo not given) | 98
O=C(NCc1ccco1)Nc1c(Cl)cc(Cl)cc1Cl | 99.6
COc1ccc2c(c1)CCc1c-2n[nH]c1-c1[nH]nc2c1CCc1cc(OC)ccc1-2 | 82.7
O=C(Cc1nc2ccc([N+](=O)[O-])cc2nc1CC(=O)c1cccnc1)c1cccnc1 | 52.2
O=[N+]([O-])c1ccc(Cl)c(S(=O)(=O)O)c1 | 109
O=C(O)C(O)c1ccccc1 (stereo not given) | 99.1
CC(C)=NNC(N)=S | 83.7
FC(F)(F)c1ccc2c(c1)N(CCCN1CCN(C3CC3)CC1)c1ccccc1S2 | 75.4
Nc1nc(OCc2ccccc2)c2[nH]cnc2n1 | 96
C=CCCCCCCCCCOC(C)=O | 96.7
CC(=O)c1ccc(C(C)(C)C)cc1 | 98.4
CCCCNC(=O)C(=O)NCCCC | 106
COc1ccc(C2(O)CCCCC2)cc1 | 92.1
O=C(CC(=O)c1ccccc1O)c1ccccc1 | 88.6
O=[N+]([O-])c1ccccc1S(=O)c1ccccc1[N+](=O)[O-] | 111
O=C1OC(=O)C2C1C1(Cl)C(Cl)=C(Cl)C2(Cl)C2C(=O)OC(=O)C21 (stereo not given) | 97.5
O=C(O)CCC(NC(=O)OCc1ccccc1)C(=O)O (stereo not given) | 98.8
